# Bioassay records deposited in PubChem BioAssay by National Center for Advancing Translational Sciences (NCATS).
# Hits are enriched below; roughly 7.4% of the tested compounds scored in any of these assays.
# Tau filament bind = binders of human tau filaments; P10636; recombinant tau filaments, thioflavin S fluorescence, 15 h; filaments grown with octadecylsulfate alongside compound; Potency, µM (highest dose often 57.1 µM), for the others: at the highest dose activity change, negative = inhibition; 2% of 71,000 active;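 also: % is scaled to controls: 0 for no effect and ±100 for the full control effect; actives lower thioflavin S fluorescence by blocking filaments or displacing dye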
#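 Tau 2 uM in ThS buffer dispensed; compound added; 60 uM ODS added (finals 1 uM tau, 30 uM ODS); 15 h 37 C; fluor ex450/em510.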
# HEK293 cAMP cs = counter-screen for TSHR agonists: cAMP increase in parental HEK293. Potency, µM (top dose mostly 57.1 µM), for inactives: top-dose activation, most hits filed as activators. parental HEK293 CNG cAMP sensor, membrane potential fluorescence. AID 938. 2.5% of 73,000 active; also: % of control where 0% means no effect; nearly all actives have a fitted effect of over 55% in size
#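 Parental HEK 293 cells stably expressing a cAMP-gated CNG channel were loaded with membrane potential dye containing 100 uM RO 20-1724 for 60 min. Compound added for 30 min; depolarization read as fluorescence intensity at 590 nm.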
# CRE-bla Fsk = CRE-bla signaling modulation under forskolin stimulation | CHO CRE-bla reporter (cAMP response element driving beta-lactamase), forskolin EC10, beta-lactamase ratio | Potency, µM (titrated, usually from 38.2 µM), inactives show top-dose activity change, negative = inhibition, actives largely listed as activators | 2.5% of 71,000 active; active = well fitted activation curve with a large enough effect in the signal ratio, with a control signal flat, not every such curve was filed as active; inconclusive = small, poorly fitted or top-dose-only effect, or effect the other way, or a change in a side signal; the % refers to the signal ratio; also: % of control where 0% means no effect
#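 Forskolin analogue NKH 477 at EC10 stimulated CRE-driven beta-lactamase in CHO cells alongside compound dilution series. Beta-lactamase was measured with CCF4, excitation 405 nm, emission ratio 460/530 nm.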
# ERK AVP inh = blocks ERK signaling stimulated by vasopressin; HEK293-V1b, vasopressin-stimulated pERK AlphaScreen; Potency, µM (series often up to 57.5 µM), for the others: at the top dose activity, negative = inhibition, most hits filed as inhibitors; 0.99% of 72,000 active; AID 995; also: % is scaled to controls: 0 for no effect and ±100 for the full control effect; nearly all actives have a fitted effect of over 55% in size
#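 qHTS, compounds titrated on V1b-expressing HEK293 cells. Preincubation 30 min at 37C, vasopressin 25 nM for 5 min, lysis 10 min, bead incubation 5 hr at room temperature.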
# TSHR agonist = agonists of human thyroid stimulating hormone receptor. 0.48% of 73,000 active. HEK293-CNG-TSHR cells (CNG channel as cAMP sensor), membrane potential dye, cAMP. P16473. AID 926. Potency, µM (highest dose often 57.1 µM), for the others: at the highest dose activation, usual class: activators; active = well fitted activation curve with a large enough effect in the main read-out, with a control signal flat, not every such curve was filed as active; inconclusive = small, poorly fitted or top-dose-only effect, or a change in a side signal; inactive = no such curve, though single readings can be large or run the other way; % of control where 0% means no effect;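 also: the control signal comes from parental cells without the receptor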
# Target sequence (P16473 whole entry, looked up): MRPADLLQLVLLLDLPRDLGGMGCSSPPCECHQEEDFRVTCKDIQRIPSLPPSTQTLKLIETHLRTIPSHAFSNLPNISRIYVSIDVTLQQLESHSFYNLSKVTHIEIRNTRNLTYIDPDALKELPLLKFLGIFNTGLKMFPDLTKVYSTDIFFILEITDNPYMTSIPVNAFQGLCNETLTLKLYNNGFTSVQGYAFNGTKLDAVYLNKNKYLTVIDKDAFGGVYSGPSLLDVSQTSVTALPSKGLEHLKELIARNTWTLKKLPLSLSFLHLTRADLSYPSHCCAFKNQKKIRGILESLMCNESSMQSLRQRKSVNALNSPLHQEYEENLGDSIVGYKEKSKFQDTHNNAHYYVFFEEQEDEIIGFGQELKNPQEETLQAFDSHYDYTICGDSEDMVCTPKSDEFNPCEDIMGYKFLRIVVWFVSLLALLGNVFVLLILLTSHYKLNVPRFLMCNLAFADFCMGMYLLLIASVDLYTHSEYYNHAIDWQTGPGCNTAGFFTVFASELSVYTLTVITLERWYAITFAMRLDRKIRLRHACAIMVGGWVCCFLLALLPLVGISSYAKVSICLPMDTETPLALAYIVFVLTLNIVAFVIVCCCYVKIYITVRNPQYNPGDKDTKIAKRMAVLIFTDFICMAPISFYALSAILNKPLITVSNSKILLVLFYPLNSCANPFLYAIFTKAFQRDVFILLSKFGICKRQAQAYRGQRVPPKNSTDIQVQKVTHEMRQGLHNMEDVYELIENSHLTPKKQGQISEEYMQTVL
#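 cAMP rise detected as CNG-channel membrane depolarization by fluorescent dye (emission 590 nm), 30 min after compound, following 60 min dye loading containing 100 uM RO 20-1724 at room temperature. Cells: TSHR/CNG HEK 293, with parental CNG HEK 293 as control.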
# An asterisk follows results filed as active; ? = inconclusive; / = no result shown; [ ] = dose if it differs, or a comment. Unless noted, calls follow the shape of the dose curve; as a rule, active = well fitted curve in the direction sought with a large enough effect; inconclusive = small, poorly fitted or top-dose-only effect, or another doubt; inactive = no such curve, though single readings can be large; an effect the other way counts as inactive or inconclusive. Potency is read from the fitted curve at half-maximal effect.
SMILES,Tau filament bind,HEK293 cAMP cs,CRE-bla Fsk,ERK AVP inh,TSHR agonist
CS(=O)(=O)N(CC(=O)O)c1ccccc1,/,2%,/,/,2%
Cc1ccccc1-c1nc(Nc2ccncc2)c2ccccc2n1,-6%,9%,4µM*,-6%,5%
C=C(C)C1COc2cc3oc(=O)ccc3cc2O1 (configuration not stated),/,/,/,2%,/
COc1ncc2nc(-c3cccs3)c(=O)n(Cc3ccc(F)cc3)c2n1,14%,?,?,13%,?
COC(=O)[C@@]1(Cc2ccc(OC)cc2)[C@H]2c3cc(C(=O)N4CCCC4)n(Cc4ccccn4)c3C[C@H]2CN1C(=O)c1ccccc1,-2%,?,-10%,3%,?
COc1cc2c(cc1OC)-c1cc(=Nc3c(C)cc(C)cc3C)n(C)c(=O)n1CC2,-11%,?,2.5µM*,6.3µM*,?
COc1ccc(C(=O)Cn2c(N3CCOCC3)nc3c2c(=O)n(C)c(=O)n3C)cc1,-10%,-6%,7%,6%,1%
N#C/C(=C\c1ccc(O)c(O)c1)C(=O)NCCCCc1ccccc1,?,8%,?,40µM*,-5%
CC(=O)c1ccc2c3c(ccc(O)c13)CC2,4µM*,-6%[11.4 µM],?,32µM*,-19%[11.4 µM]
CCCC(=O)NCCc1c2n(c3ccc(OC)cc13)Cc1ccccc1-2,6%,-26%,?,?,/
CN(C)CCCNC(=O)c1ccc(Cc2nc3ccccc3[nH]2)cc1,/,-8%,/,/,-7%
COC(=O)c1ccc2c(=O)n(CC3CCCO3)c(SCC(=O)Nc3ccccc3OC)nc2c1 (configuration not stated),10%,?,13µM*,-16%,?
S=C(c1ccc(N2CCCC2)cc1)N1CCCCC1,32µM*,-6%,5%,-24%,-15%
C=CCNc1oc(-c2cccc3ccccc23)nc1C#N,6%,-8%,13µM*,?,-15%
O=Cc1ccc(CO)o1,-2%,17%,1%,4%,?
C[C@H](O/N=C1/[C@H]2O[C@@H]2[C@@H](O)[C@H]2[C@H]1CCn1c(=O)n(-c3ccccc3)c(=O)n12)c1cn([C@H](CO)Cc2ccccc2)nn1,/,-3%[11.4 µM],/,18%[11.5 µM],-2%[11.4 µM]
CCCc1cc(COC)c(C#N)c(=O)[nH]1,-4%[11.4 µM],3%[11.4 µM],11%[7.6 µM],5%[11.5 µM],-1%[11.4 µM]
CC1(C)[C@@H]2CC[C@@]1(CS(=O)(=O)Nc1ccccc1)C(=O)C2,5%[11.4 µM],-7%[11.4 µM],18%[7.6 µM],1%[11.5 µM],-2%[11.4 µM]
COCCn1c(=O)c(-c2ccc(Cl)cc2)nc2cnc(N3CCNCC3)nc21,77%,-11%,?,10%,3%
c1ccc(-c2nc(N3CCCCCC3)nc(-n3ccnc3)n2)cc1,18%,30%,15%,39%,4µM*
Clc1ccc(C2=Nn3c(nnc3-c3n[nH]c4c3CCC4)SC2)cc1,-3%,25µM*,2.5µM*,-7%,?
CC(=O)NCCNc1nc(-c2ccc(C(=O)N(C)C)cc2)nc2ccccc12,-1%,-6%,?,-1%,0%
CCCn1c2ccccc2c2nnc(SCC(=O)OC)nc21,-18%[11.4 µM],16%[11.4 µM],2µM*,-18%,18%[11.4 µM]
COc1cc(C(Nc2ccccn2)c2ccc3ccc(C)nc3c2O)cc(OC)c1O (configuration not stated),13µM*,11%,?,26%,3%
CCOc1ccc(C2c3c(oc4cc(C)c(C)cc4c3=O)C(=O)N2CCCN(C)C)cc1OC (configuration not stated),25µM*,?,3%,/,?
SMILES,Tau filament bind,HEK293 cAMP cs,CRE-bla Fsk,ERK AVP inh,TSHR agonist
CSc1cc2c(cc1C(F)(F)F)N(C(=O)Nc1cccnc1)CC2,37%,-1%,0%,-9%,-6%
Nc1c(C(=O)c2ccc(Br)s2)oc2ccccc12,13µM*,?,?,-1%,?
COC(=O)/C(=C1\OC(=O)C(c2ccccc2)C1=O)c1ccccc1 (configuration not stated),/,/,/,-1%,/
S=C1NC=NC2N=CNC12 (configuration not stated),2%,19%,29%,17%,?
COc1cccc(Cn2c(=O)c(-c3ccccc3)nc3cncnc32)c1,20µM*,-2%,?,-15%,-5%
C=CC(C)(C)c1[nH]c2ccccc2c1C1=C(O)C(=O)C(c2c[nH]c3c(CC=C(C)C)cccc23)=C(O)C1=O,32µM*,7%,?,?,10%
COCCN(CCOC)S(=O)(=O)c1ccc(C(=O)Nc2nc(-c3ccncc3)cs2)cc1,37%,4%,9%,25µM*,/
CCOC(=O)C1CCCN(Cc2ccc(O)c(OC)c2)C1 (configuration not stated),-5%[11.4 µM],-1%[11.4 µM],?,-3%,-1%[11.4 µM]
CCN(CC)c1ccc(C(=S)N2CCN(c3ccccc3)CC2)cc1,5µM*,3%,15%,32µM*,1%
COC(=O)c1c(C#N)c(N)nc2c1CCC2,6%,0%,2µM*,-7%,1%
CC1(C)N=C(N)N=C(N)N1c1cccc(CSc2ccccc2)c1,4%[11.4 µM],-6%[11.4 µM],12%[7.6 µM],-1%[11.5 µM],2%[11.4 µM]
CC(C)n1c(C(=O)OCC(=O)NCc2ccc3c(c2)OCO3)cc2occc21,18%,16µM*,19%,0%,?
Cc1ccc(S(=O)(=O)N(Cc2nccn2C)C(C)C)cc1,-3%,25%,?,0%,25µM*
Cc1oc(-c2cc(Cl)ccc2Cl)cc1-c1nn2c(C)nnc2s1,8%,17%,?,13%,/
CCCn1c(=O)c(C(=O)NCc2ccc(OC)c(OC)c2)c(O)c2ccccc21,4%,11%,?,5%,13%
N=C1CCC[C@@H]1C(=S)SCCC(N)=O,7%[11.4 µM],2%[11.4 µM],-5%[7.6 µM],-12%[11.5 µM],-3%[11.4 µM]
COc1cccc(Nc2ncc3nc(-c4cc(F)cc(F)c4)c(=O)n(CCC#N)c3n2)c1,0.79µM*,-55%,?,-1%,?
